FBW7 act = human FBW7 E3 ligase activation, primary screen; Q969H0; AlphaScreen FBW7–phospho-cyclin E peptide binding, activator screen; normalized activity (activation), % at 26.1 µM; 650,000 tested, 0.13% active; in the data active = normalized activity above about 1.9%;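 note: purified mutant Fbw7 with reduced substrate affinity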
GPR151 ag = human GPR151 activation; Q8TDV0; PathHunter beta-arrestin GPR151 cells, luminescence; activation, % at 11.2 µM; 650,000 tested, 1% active; AID 1508602; in the data active = activation above about 4.9%;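 note: 0% = median of compound wells and 100% = cells with positive control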
Target sequence (Q8TDV0 whole entry, looked up): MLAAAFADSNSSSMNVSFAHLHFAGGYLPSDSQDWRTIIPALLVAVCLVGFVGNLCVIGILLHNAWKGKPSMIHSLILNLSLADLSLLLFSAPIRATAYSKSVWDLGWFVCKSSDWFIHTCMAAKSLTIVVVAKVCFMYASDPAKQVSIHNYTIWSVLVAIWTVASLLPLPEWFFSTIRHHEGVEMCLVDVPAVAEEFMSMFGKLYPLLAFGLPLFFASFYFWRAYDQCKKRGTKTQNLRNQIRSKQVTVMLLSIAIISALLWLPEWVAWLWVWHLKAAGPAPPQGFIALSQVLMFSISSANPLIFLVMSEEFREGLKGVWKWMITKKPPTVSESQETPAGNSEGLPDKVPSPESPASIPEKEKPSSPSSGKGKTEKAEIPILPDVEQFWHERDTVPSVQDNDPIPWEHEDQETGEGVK
TEAD-YAP inh = TEAD-YAP interaction inhibition; HEK-TIYL cells, TEAD-Gal4/YAP UAS-luciferase luminescence; inhibition, % at 9.12 µM; 640,000 tested, 1.4% active; AID 1259422; in the data active = inhibition above about 32%;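 note: 0% = median of test compound wells and 100% = reference inhibitor wells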
MITF inh = human MITF inhibition, primary screen. O75030. AlphaScreen MITF homodimerization, bead proximity signal. inhibition, % at 2.6 µM. 650,000 tested, 0.91% active. AID 1259374; in the data active = inhibition above about 50%;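 note: 0% = vehicle wells with protein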
* marks the source's active call; other numbers are inactive results. Rows were chosen to be rich in hits. Some 3.5% of all compounds tested hit in one or more screens of this group.

SMILES	FBW7 act	GPR151 ag	TEAD-YAP inh	MITF inh
Cc1ccc(C(=O)Nc2cc3cc(Br)ccc3oc2=O)cc1C	-0.1	-1.2	-10.1	-2.0
O=C(Nc1ccc(OC(F)(F)F)cc1)c1ccc(=O)[nH]c1	0.1	0.5	32.8*	-3.8
O=C1CCCN1c1ccc(S(=O)(=O)Oc2ccc(Cl)cc2Cl)cc1	0.1	0.2	61.2*	-0.2
O=C(Nc1ccccc1Cl)c1ccc([N+](=O)[O-])cc1Cl	-0.1	1.0	0.3	9.4
CCOc1ccc(-c2cn[nH]c2N)cc1	-0.2	-0.9	47.8*	14.8
CC1CCC(C(C)C)C(OC(=O)c2cc([N+](=O)[O-])ccc2Cl)C1 (centres undefined)	5.5*	3.5	2.8	-5.4
CCOc1ccc2nc(NC(=O)C(C)(C)CC)sc2c1	-0.2	0.1	40.8*	-8.2
CCN1CCN(CC(=O)Nc2ccc(C)cc2)C(=O)C1=O	0.3	1.2	-9.3	6.6
Cn1c(C(=O)N2CCC(C(=O)NCc3cccnc3)CC2)cc2sccc21	-0.2	1.6	-1.0	3.0
Cc1cccc(NC(=O)C(=O)NC2CCCCCC2)c1	-0.1	-1.1	-52.1	-0.2
Cc1ccc(C(=O)NC2=NCCS2)cc1	0.0	-2.1	-66.8	2.2
COc1ccc(C)cc1N(CC(=O)Nc1ccccc1F)S(C)(=O)=O	0.0	-1.4	7.5	2.4
COc1cn(CC(=O)Nc2cccc(C)c2)c(CSc2ncccn2)cc1=O	0.1	1.6	-5.4	8.5
Cc1ccccc1C1C(C#N)=C(N)N(N(C)C)C2=C1C(=O)CC(c1ccccc1)C2 (centres undefined)	-0.1	-1.2	63.5*	-4.2
CCN(CC)CCCOc1ccccc1[N+](=O)[O-]	0.0	-0.5	-11.6	5.5
Cc1nc(C)c(C(=O)N[C@@H](Cn2nnc3ccccc32)C(C)C)o1	0.2	0.2	-0.3	14.2
CCOC(=O)CNC(=O)CSc1nc2sc3c(c2c(=O)[nH]1)CCC(C)C3 (centres undefined)	0.5	-2.2	89.1*	-1.1
CC1CCc2c(sc(NC(=O)/C=C/C(=O)O)c2C(N)=O)C1 (centres undefined)	0.2	-1.5	2.1	3.2
CCCNc1ccc2ncc(-c3cccc(NC(C)=O)c3)n2n1	0.7	0.5	56.0*	6.3
CC(C)(C)NC(=O)NC(=O)COC(=O)c1ccccc1O	0.3	-0.5	-5.4	9.5
CCOC(=O)c1c(N)nn(C(=O)Cc2ccccc2)c1-c1ccc(OC)cc1	0.0	2.3	-5.2	3.5
CN1CC(=O)N2CCN(C(=O)c3cc(Cl)cc(Cl)c3)C[C@@H]2C1=O	-0.1	0.8	12.6	29.8
COc1ccc(-c2nc3ncnc(Nc4cc(OC)c(OC)c(OC)c4)c3[nH]2)cn1	0.6	-1.1	45.6*	19.2
CCC(=O)NC(c1cccc([N+](=O)[O-])c1)c1ccc2cccnc2c1O (centres undefined)	-1.0	0.7	4.2	17.3
COc1ccc2oc(-c3ccc(NC(=O)COc4ccccc4[N+](=O)[O-])cc3)nc2c1	-0.2	1.2	-10.7	-2.5
SMILES	FBW7 act	GPR151 ag	TEAD-YAP inh	MITF inh
Cc1cc(C)c2nc(/N=C/c3cc([N+](=O)[O-])cc([N+](=O)[O-])c3O)sc2c1	0.1	0.1	-10.4	-9.1
Cc1ccccc1C(=O)Nc1ccc(-c2ccc([N+](=O)[O-])cc2)cc1	0.1	2.2	-24.5	-3.2
O=C(c1ccc(Oc2ccccc2)cc1)c1coc2ccc(O)cc12	-0.1	-3.8	55.3*	-4.5
Cc1c(C(=O)OC2CCCC2)[nH]c2c1C(=O)CC(c1ccco1)C2 (centres undefined)	0.7	3.5	55.1*	5.5
OCCN1CCN(C2CCN(Cc3cc(Br)ccc3O)CC2)CC1	0.0	0.0	-11.0	53.2*
O=C(NCc1ccccc1)c1cccc(Nc2ccccc2)c1	0.0	-0.3	3.0	34.5
CCSCCOC(=O)C1=C(C)NC2=C(C(=O)CCC2)C1c1ccc(Br)cc1 (centres undefined)	2.0*	-1.7	6.6	5.3
Clc1nc(NC2CCCC2)c2ccccc2n1	0.3	-0.5	60.0*	14.8
CCn1c(CSc2ncnc3sccc23)nc2cc(S(=O)(=O)N(C)C)ccc21	-0.2	0.2	3.5	16.6
Cc1cccc(N2C(=O)NC(=O)/C(=C/c3ccc(I)o3)C2=O)c1	-0.4	-1.5	-2.8	58.4*
O=c1nc(N/N=C/c2ccccc2Cl)cn[nH]1	0.4	-5.8	18.2	2.4
COc1ccc(C(=O)Nn2c(SCC(=O)NCc3ccccc3)nc3ccccc3c2=O)cc1	0.0	0.2	73.8*	-3.9
COc1cccc2c1NC(c1ccc(C(=O)O)cc1)C1CC=CC21 (centres undefined)	-1.0	-1.6	10.6	71.3*
COc1ccc(C(=O)N/N=C(\C)CC(=O)Nc2cccc3c2CCCC3)cc1OC	0.1	-0.6	32.0*	8.7
CCOC(=O)/C(C#N)=N/Nc1ccc(Cl)cc1	-0.1	1.8	-16.0	1.9
COC(=O)CN(c1cc(C)ccc1OC)S(C)(=O)=O	0.5	-1.0	3.2	8.2
COc1cccc(/C=N/NC(=O)CSc2cc(C)nc3c(C)cccc23)c1O	-0.5	1.1	32.4*	8.3
CC1=C(C#N)C(c2ccccc2Cl)C2=C(CC(c3ccccc3)CC2=O)N1 (centres undefined)	0.2	-0.6	32.7*	1.0
Cc1csc(N/N=C\c2ccccn2)n1	-2.0	-6.9	78.7*	16.1
Nc1ccc2nc(-c3ccccn3)[nH]c2c1	-1.8	-7.0	-21.6	34.1
COc1ccccc1/C=N/NC(=O)C(=O)Nc1ccccc1OC	0.2	-1.5	0.8	2.8
O=C(N/N=C/c1ccccc1)c1cccc(O)c1	-0.1	-2.3	33.6*	12.8
O=c1c(O)c(-c2cc(O)c(O)c(O)c2)oc2cc(O)cc(O)c12	-0.1	0.1	1.6	81.7*
Cc1ccc(C(C)C)c(OCC(O)Cn2c(C)nc3ccccc32)c1 (centres undefined)	0.1	3.4	50.4*	-3.2
CC(C)C(=O)N1CC[C@@H]2[C@H](CCCN2C(=O)c2cccc(F)c2)C1	-0.1	0.3	11.5	6.5
SMILES	FBW7 act	GPR151 ag	TEAD-YAP inh	MITF inh
Nc1nc(NCCOc2ccccc2)cc(-c2ccccc2)n1	0.3	0.8	40.9*	19.3
O=C(O)c1cc(-c2ccc(O)c(O)c2)nc2n[nH]c(-c3ccccc3)c12	-0.2	1.1	-8.0	81.3*
CS(=O)(=O)c1ccccc1C(=O)Nc1nc(-c2ccc(C#N)cc2)cs1	0.1	0.5	34.0*	4.2
O=C(Nc1sc2c(c1C(=O)N1CCCCC1)CCCCC2)c1ccccc1F	-0.1	-0.2	5.3	1.4
Cc1cccc(-c2nnc(NC(=O)c3ccc(C(C)(C)C)cc3)s2)c1	0.2	1.2	5.3	-6.5
CC(=O)Nc1ccc(NC(=O)CCCc2nc(-c3ccccc3)no2)cc1	0.7	-2.3	11.9	17.5
O=C1CCCC2=C1C(c1ccc(O)cc1)Nc1ccc(C(=O)c3ccccc3)cc1N2 (centres undefined)	-0.1	0.3	33.9*	4.0
Clc1ccc(-n2ccc3ccccc32)cc1	0.0	-0.3	-1.7	2.2
